Reference: PubChem BioAssay (NCI)
About 79,000 compounds went through this panel and 15% of them were active in at least one assay; those are over-represented in the sample as a whole. Values without a mark were called inactive. No stated cut-off is given here; in the data, active means growth inhibition above about 70%; inactive means the rest.

Test: NCI Yeast Anticancer Drug Screen. Data for the sgs1 mgt1 strain (AID 161);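 further: 0% = growth of cultures given vehicle only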
Conditions: S. cerevisiae sgs1 mgt1 strain, at 50.0 µM, stronger effect = higher value
In short: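 Inhibition of yeast growth, normalised to vehicle-treated controls, is reported for a strain bearing genetic alterations in DNA damage repair.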
With `COc1cc2c(oc(=O)c3c4occc4cc(OC)c23)c2cccc(OCc3ccccc3)c12` the growth inhibition was -11.8%. For `Cc1csc2nc(-c3ccccc3)[nH]c(=S)c12`, the growth inhibition was 10.9%. Work on `O=C(OCCSC(=S)N1CCCCC1)c1ccccc1` yielded a growth inhibition of 2.4%. Work on `CCOC(=O)c1cnc2ccccc2c1OCC` yielded a growth inhibition of -6.5%. `Brc1cc2c(cc1C1SCCS1)OCO2` gave a growth inhibition of 58.5%. For `CCCCCCCCCCCCCOCC(=O)OC`, the growth inhibition was -4.9%. With `Cc1ccc(S(=O)(=O)NNC(=O)c2cccnc2)cc1` the growth inhibition was 1.35%. In the case of `Nc1ccc(C(=O)Nc2ccc(C(=O)Nc3ccc4c(O)cc(S(=O)(=O)O)cc4c3)cc2)cc1`, the growth inhibition is reported as -4.6%. `O=C(O)CCC1CCCO1` (stereo not drawn) showed a growth inhibition of -9.3%. In the case of `CCCC=Nc1ccccc1`, the growth inhibition is reported as 14.5%. In the case of `COc1ccc([N+](=O)[O-])c2ncncc12`, the growth inhibition is reported as 0.8%. For `CC(C)(C)OC(=O)C(C1NC2C(=O)OCC2(CO)S1)N1C(=O)c2ccccc2C1=O` (stereo not drawn), the growth inhibition was 25.9%. `CN(C)c1nc(N)nc(CS)n1` gave a growth inhibition of -9.05%. With `CN(CC1NCCCC1O)C12CC3CC(CC(C3)C1)C2` (stereo not drawn) the growth inhibition was 12.4%. With `O=[N+]([O-])c1ccc2[nH]ncc2c1` the growth inhibition was 0.35%. `Clc1ccc(-c2nnc(-c3ccccc3)o2)cc1Cl` showed a growth inhibition of -0.4%. With `O=C(NNC(=S)Nc1ccc(S(=O)(=O)N2CCCCC2)cc1)c1ccncc1` the growth inhibition was 33.5%. `CC(C)C(O)(C(=O)O)C(C)C` gave a growth inhibition of -4.1%. `CC1(C)/C(=C/N=O)N(O)C(C)(C)N1O` showed a growth inhibition of -43.8%. Compound `COc1ccc(N=Cc2ccc(C=Nc3ccc(OC)cc3)cc2)cc1` has a growth inhibition of 21.3%. `CC(=O)Nc1ccc2c(c1)Cc1cc(Cl)c(Cl)cc1-2` gave a growth inhibition of 31.7%. For `CCOC(=O)C(NC(=S)Cc1ccccc1)C(=O)OCC`, the growth inhibition was -4.8%. Work on `CC1C(=O)CCC2CCCCC21` (stereo not drawn) yielded a growth inhibition of 8.05%.

Test: NCI Yeast Anticancer Drug Screen. Data for the cln2 rad14 strain (AID 165);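 further: 0% = growth equal to vehicle treated cultures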
Conditions: S. cerevisiae cln2 rad14 strain, at 50.0 µM, stronger effect = higher value
In short: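 Each compound was tested on cln2 rad14 yeast. Inhibition of growth was calculated against vehicle-exposed controls.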
With `CC(=O)[O][Ga]([Br])[O]C(C)=O` the growth inhibition was 14.4%. In the case of `CCOC(=O)C(NC(=O)c1ccccc1)(N1CCN(c2cc3c(cc2F)c(=O)c(C(=O)O)cn3CC)CC1)C(F)(F)F` (stereo not drawn), the growth inhibition is reported as -18.4%. With `O=c1cc[nH]c2ccc(Cl)cc12` the growth inhibition was -33.4%. `CN(C)C(=S)OCC(C)(C)C` gave a growth inhibition of -35.3%. For `CC(=O)NC(Cc1ccccc1)C(=O)Nc1ccccc1C` (stereo not drawn), the growth inhibition was 10.6%. `CCCCCn1[nH]nc(C(=O)OC)c1=O` (tested in a mixture with another compound) showed a growth inhibition of 27.5%. Compound `O=c1ccc(=O)c2c(=O)c3cc4[nH]c5ccccc5[nH]c4cc3c(=O)c12` has a growth inhibition of 1.85%. With `CCOC(=O)CSc1nc(-c2ccc(Cl)cc2)c(C#N)c(=O)[nH]1` the growth inhibition was 27.1%. Work on `COc1cc2c(cc1OC)C1CCc3ccccc3CN1CC2` (stereo not drawn) yielded a growth inhibition of 8.95%. With `CC(=O)Nc1ccc(C(=O)N2N=C(C)/C(=C/c3cccc([N+](=O)[O-])c3)C2=O)cc1` the growth inhibition was 2.55%. Work on `COc1cccc(NC(=O)CC(=O)Nc2cccc(OC)c2)c1` yielded a growth inhibition of -32.1%. Work on `O=C(O)C1C2CCC3C(C(=O)O)C3C21` (stereo not drawn) yielded a growth inhibition of -40.2%. Work on `C=C1CCN(c2ccc([N+](=O)[O-])cc2)C1=O` yielded a growth inhibition of -37.6%. With `CCOC(=O)C(=O)C(=O)NN(C)C1=NCCN1` the growth inhibition was -13.6%. In the case of `Cc1cc(CC#N)c(CC#N)cc1C`, the growth inhibition is reported as 9.2%. Compound `S=c1sc2cscc2s1` has a growth inhibition of 28.6%. With `Nc1cc(F)ccc1CC(=O)O` the growth inhibition was -4.8%. `COc1cc2c(oc(=O)c3c4occc4cc(OC)c23)c2cccc(OCc3ccccc3)c12` gave a growth inhibition of 8.35%. `Cc1csc2nc(-c3ccccc3)[nH]c(=S)c12` showed a growth inhibition of -22.8%. `O=C(OCCSC(=S)N1CCCCC1)c1ccccc1` showed a growth inhibition of -11.9%. In the case of `CCOC(=O)c1cnc2ccccc2c1OCC`, the growth inhibition is reported as -43.9%. Compound `Brc1cc2c(cc1C1SCCS1)OCO2` has a growth inhibition of 18.6%. Compound `CCCCCCCCCCCCCOCC(=O)OC` has a growth inhibition of -29%. For `Cc1ccc(S(=O)(=O)NNC(=O)c2cccnc2)cc1`, the growth inhibition was -27.8%. For `Nc1ccc(C(=O)Nc2ccc(C(=O)Nc3ccc4c(O)cc(S(=O)(=O)O)cc4c3)cc2)cc1`, the growth inhibition was -34.3%. `O=C(O)CCC1CCCO1` (stereo not drawn) gave a growth inhibition of 10.2%. `CCCC=Nc1ccccc1` showed a growth inhibition of -19.9%. Work on `COc1ccc([N+](=O)[O-])c2ncncc12` yielded a growth inhibition of 6.6%. In the case of `CC(C)(C)OC(=O)C(C1NC2C(=O)OCC2(CO)S1)N1C(=O)c2ccccc2C1=O` (stereo not drawn), the growth inhibition is reported as -6.35%. In the case of `CN(C)c1nc(N)nc(CS)n1`, the growth inhibition is reported as 10.3%. With `CN(CC1NCCCC1O)C12CC3CC(CC(C3)C1)C2` (stereo not drawn) the growth inhibition was 12%. Compound `O=[N+]([O-])c1ccc2[nH]ncc2c1` has a growth inhibition of -3.15%. Work on `Clc1ccc(-c2nnc(-c3ccccc3)o2)cc1Cl` yielded a growth inhibition of 16%. `O=C(NNC(=S)Nc1ccc(S(=O)(=O)N2CCCCC2)cc1)c1ccncc1` gave a growth inhibition of 4.2%. With `CC(C)C(O)(C(=O)O)C(C)C` the growth inhibition was -4.3%. With `CC1(C)/C(=C/N=O)N(O)C(C)(C)N1O` the growth inhibition was 5.75%. In the case of `COc1ccc(N=Cc2ccc(C=Nc3ccc(OC)cc3)cc2)cc1`, the growth inhibition is reported as -0.95%. Work on `CC(=O)Nc1ccc2c(c1)Cc1cc(Cl)c(Cl)cc1-2` yielded a growth inhibition of -17.1%. For `CCOC(=O)C(NC(=S)Cc1ccccc1)C(=O)OCC`, the growth inhibition was -5.7%. In the case of `CC1C(=O)CCC2CCCCC21` (stereo not drawn), the growth inhibition is reported as 7.95%.
